In PubChem BioAssay (NCI) one finds growth data, which are given here for 9 compounds.

Among the test systems are SR leukemia; RPMI-8226 leukemia; OVCAR-8 ovarian; OVCAR-5 ovarian; OVCAR-4 ovarian; SK-OV-3 ovarian; IGROV1 ovarian; OVCAR-3 ovarian; HS 578T breast; NCI/ADR-RES ovarian; T-47D breast; BT-549 breast; MDA-MB-435 melanoma; SW-620 colon; MCF7 breast; HCT-116 colon; HCC-2998 colon; KM12 colon.
Holding throughout (assay): NCI-60 one-dose screen, 48 h (100 = growth as untreated, 0 = no growth, -100 = all killed)
Common to all, as to conditions: 10 µM unless noted

About 83,000 compounds went through this panel and 20% of them were active in at least one assay; those are over-represented in the sample as a whole.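 Plates (96-well) were seeded with cells, treated with compound at one concentration, and incubated for 48 hours before percent growth was determined.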 Values without a mark were called inactive. Active and inactive are the calls of the source. How the source made its calls: active means growth percent below 10; inactive means the rest.

Take `CC(=O)/C(=C/c1ccc(-c2ccccc2)cc1)C(=O)c1ccccc1`: the growth with SR leukemia is 5.97% (active); in the assay with RPMI-8226 leukemia it was 39.9%; in the assay on OVCAR-8 ovarian, 84.5%; in the assay with OVCAR-5 ovarian, 106%; with OVCAR-4 ovarian, 85.8%; in the assay with SK-OV-3 ovarian it was 95.4%. Further, the growth in the assay with IGROV1 ovarian is 91%; in the assay with OVCAR-3 ovarian, 89.4%; in the assay with HS 578T breast it was 102%; in the assay on NCI/ADR-RES ovarian it was 93.1%; with T-47D breast it was 48.6%; with BT-549 breast it was 89.5%. Also, the growth in the assay with MDA-MB-435 melanoma was 80.9%; in the assay with SW-620 colon, 85.5%; in the assay with MCF7 breast, 39.6%; in the assay on HCT-116 colon, 57.6%; with HCC-2998 colon, 98.9%; in the assay on KM12 colon, 80.5%.
With `COc1ccc(Cn2cc3c(c2-c2ccc(O)cc2)CCc2cnoc2-3)cc1`, the growth with SR leukemia is 11.5%; in the assay with RPMI-8226 leukemia, 26.6%; in the assay on OVCAR-8 ovarian it was 34.9%; in the assay with OVCAR-5 ovarian, 41.2%; with OVCAR-4 ovarian, 48.4%; in the assay on SK-OV-3 ovarian, 12%. Moreover, the growth in the assay on IGROV1 ovarian was 19.7%; with OVCAR-3 ovarian, -14.7% (active); in the assay on HS 578T breast it was 5.28% (active); with NCI/ADR-RES ovarian it was -1.58% (active); with T-47D breast, 50%; in the assay on BT-549 breast, 44.4%. Moreover, the growth is -39.4% (active) with MDA-MB-435 melanoma; 22.5% with SW-620 colon; 14.7% in the assay with MCF7 breast; 11.1% in the assay with HCT-116 colon; -21.1% (active) with HCC-2998 colon; 11.8% in the assay on KM12 colon.
For the compound `COc1cc(/C=C/C(=O)/C=C(/C=C/c2ccc(OC(C)=O)c(OC)c2)OB(F)F)ccc1OC(C)=O`, the growth in the assay on SR leukemia was -2.62% (active); with RPMI-8226 leukemia, 14.3%; in the assay with OVCAR-8 ovarian it was 20%; in the assay with OVCAR-5 ovarian, 104%; in the assay with OVCAR-4 ovarian, 69.6%; in the assay with SK-OV-3 ovarian, 94.8%. For the same compound, the growth with IGROV1 ovarian was 65.5%; in the assay with OVCAR-3 ovarian, 18.9%; with HS 578T breast it was 76.2%; in the assay on NCI/ADR-RES ovarian, 43.6%; in the assay with T-47D breast, 41.9%; in the assay with BT-549 breast, 37.3%. In addition, the growth in the assay with MDA-MB-435 melanoma is 41%; in the assay with SW-620 colon it was 17.5%; in the assay on MCF7 breast it was 21.5%; in the assay on HCT-116 colon, 6.64% (active); in the assay on HCC-2998 colon, 100%; with KM12 colon it was 73.8%.
With `OCC(O)C(O)CC1SCCS1` (configuration not stated), the growth in the assay with SR leukemia was 103%; in the assay on RPMI-8226 leukemia, 122%; with OVCAR-8 ovarian it was 96.3%; in the assay with OVCAR-5 ovarian, 106%; in the assay with OVCAR-4 ovarian it was 112%; in the assay on SK-OV-3 ovarian, 103%. Also, the growth with IGROV1 ovarian was 107%; in the assay on OVCAR-3 ovarian it was 101%; in the assay on HS 578T breast, 106%; in the assay on NCI/ADR-RES ovarian, 102%; with T-47D breast it was 97.1%; in the assay with BT-549 breast, 102%. Further, the growth was 105% in the assay on MDA-MB-435 melanoma; 99.7% with SW-620 colon; 103% in the assay with MCF7 breast; 104% in the assay with HCT-116 colon; 108% with HCC-2998 colon; 103% in the assay on KM12 colon.
On to `COc1ccc(C2C3(C#N)C(N)=NC(=C(C#N)C#N)C23C#N)cc1OC` (configuration not stated), for which the growth with SR leukemia is 83.6%; with RPMI-8226 leukemia, 117%; in the assay on OVCAR-8 ovarian it was 106%; with OVCAR-5 ovarian it was 93.3%; in the assay on OVCAR-4 ovarian it was 110%; with SK-OV-3 ovarian, 109%. Moreover, the growth in the assay with IGROV1 ovarian was 113%; in the assay on OVCAR-3 ovarian, 109%; in the assay on HS 578T breast, 96.5%; in the assay with NCI/ADR-RES ovarian, 114%; in the assay with T-47D breast, 110%; with BT-549 breast, 93.3%. The growth with MDA-MB-435 melanoma is 107%; in the assay with SW-620 colon, 106%; in the assay with MCF7 breast, 108%; in the assay with HCT-116 colon, 112%; in the assay with HCC-2998 colon it was 122%; with KM12 colon, 118%.
For `CCCNC(=O)Oc1ccc(/C(=C(/C)Cc2ccc(OC)cc2)c2ccc(OCCN3CCCCC3)cc2)cc1`, the growth with SR leukemia is 3.39% (active); with RPMI-8226 leukemia it was 77.5%; in the assay with OVCAR-8 ovarian it was 91.1%; in the assay on OVCAR-5 ovarian, 94.9%; in the assay on OVCAR-4 ovarian, 87.3%; in the assay on SK-OV-3 ovarian, 90.2%. For the same compound, the growth in the assay with IGROV1 ovarian was 98.4%; in the assay on OVCAR-3 ovarian, 88.6%; in the assay with HS 578T breast, 71.7%; with NCI/ADR-RES ovarian it was 84.4%; with T-47D breast it was 45.4%; in the assay on BT-549 breast it was 92.9%. The growth in the assay with MDA-MB-435 melanoma is 92.5%; in the assay with SW-620 colon it was 90.4%; in the assay on MCF7 breast it was 31.8%; in the assay with HCT-116 colon, 73%; in the assay on HCC-2998 colon, 84.6%; in the assay on KM12 colon, 94%.
With `COc1ccc2c(c1)/C(=C1/S/C(=N/c3nnc(C)s3)NC1=O)C(=O)N2Cc1ccc(Br)cc1`, the growth in the assay with SR leukemia was 55%; in the assay with RPMI-8226 leukemia it was 26.6%; in the assay with OVCAR-8 ovarian, 38%; with OVCAR-5 ovarian, 74.5%; with OVCAR-4 ovarian it was 40.1%; in the assay with SK-OV-3 ovarian, 52.1%. In addition, the growth with IGROV1 ovarian is 40.9%; with OVCAR-3 ovarian, 28.7%; in the assay with HS 578T breast, 47.8%; in the assay on NCI/ADR-RES ovarian, 32.2%; in the assay with T-47D breast, 22%; in the assay with BT-549 breast it was 42.9%. Besides, the growth with MDA-MB-435 melanoma was 39.3%; in the assay on SW-620 colon, 44.5%; with MCF7 breast, 35.1%; in the assay on HCT-116 colon, 19.7%; in the assay on HCC-2998 colon, 46.1%; in the assay on KM12 colon, 27.7%.
As to `CCOC(=O)c1c(C)oc2ncnc(Nc3ccc(NC(=O)Nc4ccc(CC)cc4)cc3)c12`, the growth in the assay on SR leukemia was 81.6%; in the assay with RPMI-8226 leukemia, 95.1%; with OVCAR-8 ovarian, 112%; in the assay on OVCAR-5 ovarian it was 107%; in the assay on OVCAR-4 ovarian it was 105%; in the assay on SK-OV-3 ovarian it was 88.2%. The growth in the assay with IGROV1 ovarian was 110%; in the assay with OVCAR-3 ovarian, 118%; in the assay with HS 578T breast, 97.7%; in the assay on NCI/ADR-RES ovarian it was 97.2%; with T-47D breast, 78.3%; in the assay with BT-549 breast, 84.5%. Moreover, the growth with MDA-MB-435 melanoma was 102%; in the assay with SW-620 colon it was 113%; in the assay with MCF7 breast it was 94.9%; in the assay on HCT-116 colon, 78.8%; in the assay with HCC-2998 colon, 114%; in the assay with KM12 colon, 103%.
As to `COc1ccc(Cn2cc3c(c2-c2ccc(OC)cc2)CCc2cnoc2-3)cc1`, the growth in the assay with SR leukemia was 1.81% (active); in the assay on RPMI-8226 leukemia, 16.7%; in the assay with OVCAR-8 ovarian, 23.8%; with OVCAR-5 ovarian, 52.2%; in the assay on OVCAR-4 ovarian it was 35.9%; in the assay on SK-OV-3 ovarian it was 3.54% (active). Also, the growth in the assay on IGROV1 ovarian is -2.82% (active); in the assay on OVCAR-3 ovarian, -18.2% (active); with HS 578T breast it was -2.76% (active); with NCI/ADR-RES ovarian, -3.57% (active); with T-47D breast, 38.7%; in the assay with BT-549 breast, 30.3%. Moreover, the growth with MDA-MB-435 melanoma was -29.7% (active); in the assay with SW-620 colon it was 22.6%; in the assay on MCF7 breast, 4.23% (active); with HCT-116 colon, 4.82% (active); in the assay on HCC-2998 colon it was -30.2% (active); with KM12 colon, 5.5% (active).
